The values below come from the supplement of paper PMC4954754.

Several values for one entry are separate records, joined by “and”; a condition that tells them apart may be missing. Identical values can stand only once. ± gives the uncertainty stated by the source.

This test has as its system HEK293T-Rex ERSE-FLuc. Briefly: ERSE-FLuc reporter activation, triplicate confirmation, relative to 500 nM thapsigargin (% of thapsigargin); higher = stronger ATF6/ERSE reporter activation. Particulars: 6.8 µM; 18 h; screen: confirmation. The method, then: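 HEK293T-Rex cells stably expressing the ERSE-firefly luciferase (BiP promoter, ATF6-preferring) or XBP1-splicing Renilla luciferase (IRE1/XBP1s) reporter, 1536-well plates, compound at 6.8 µM for 18 hr at 37 °C; luminescence read […] and expressed as % activation = 100*(compound - median DMSO)/(median 500 nM thapsigargin - median DMSO). Primary screen was single-pass; confirmation screen in triplicate (mean ± SD).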
As for `O=C(/C=C/c1ccccc1)Nc1ccc(Br)cn1`, the ERSE-FLuc reporter activation turned out to be 27.6 ± 6.8.

In turn, `CC(C)NC(=O)c1cc(-c2ccc(O)cc2)on1` returned an ERSE-FLuc reporter activation of 25.8 ± 3.

In turn, `O=C1c2cc(O)ccc2-c2ccc(O)cc21` yielded an ERSE-FLuc reporter activation of 25.6 ± 6.

Compound `CCN(CC)c1ccc(NC(=O)c2cccc(OC)c2)cc1` yielded an ERSE-FLuc reporter activation of 26.1 ± 1.1.

`COc1cccc(C(=O)/C=C/Nc2cc(C)ccc2O)c1` showed an ERSE-FLuc reporter activation of 116 ± 7.9.

For the compound `N#C/C(=C(/O)c1cc(-c2ccccc2)nc2ccccc12)c1nc2ccccc2[nH]1`, the ERSE-FLuc reporter activation was found to be 31.1 ± 13.

Compound `Cc1ccc(-c2csc(Nc3ccc(O)cc3)n2)cc1` gave an ERSE-FLuc reporter activation of 26.7 ± 7.1.

Compound `CCCCCCc1ccc(-c2ncc(N)cn2)cc1` gave an ERSE-FLuc reporter activation of 33.2 ± 4.7.

`COc1ccc(-n2nnnc2SCC(N)=O)c(OC)c1` came in with an ERSE-FLuc reporter activation of 34.5 ± 5.7.

With `NC(=O)c1c(NC(=O)/C=C/c2ccccc2)sc2c1CCCCC2`, the ERSE-FLuc reporter activation amounted to 28.9 ± 2.4.

As to `CN(C)c1ccc(C2C(C#N)=C(N)Oc3c2sc2ccccc32)cc1[N+](=O)[O-]` (stereo not given), the ERSE-FLuc reporter activation was found to be 26 ± 0.29.

`COc1cccc(C2=NOC(C(=O)Nc3cc(C)ccc3O)C2)c1` (stereo not given): the ERSE-FLuc reporter activation came to 30.3 ± 8.3.

`Nc1ccc2nc(-c3ccc(Cl)cc3)[nH]c2c1` came in with an ERSE-FLuc reporter activation of 33.6 ± 2.4.

The compound `O=c1/c(=C/c2ccc(O)c(O)c2)sc2nc3ccccc3n12` gave an ERSE-FLuc reporter activation of 37.5 ± 3.7.

In turn, `C=CCNC(=O)c1cc(-c2ccccc2)on1` had an ERSE-FLuc reporter activation of 43.4 ± 5.

With `O=C(Nc1ccc2nc(NC(=O)C3CCCCC3)sc2c1)C1CCCCC1`, the ERSE-FLuc reporter activation worked out at 26.5 ± 4.1.

Regarding `O=c1cc(-c2ccc(O)c(O)c2)oc2cc(O)cc(O)c12`, the ERSE-FLuc reporter activation is 46 and 36.9.

`Cc1ccc(O)c(N=CC2=C(O)c3ccccc3C2=O)c1` showed an ERSE-FLuc reporter activation of 78.8 ± 6.2.

Take `O=C1/C(=C/c2ccc(O)c(O)c2)Oc2cc(O)ccc21`: the ERSE-FLuc reporter activation was found to be 26.9 ± 5.9.

`Nc1ccc2nc(-c3ccc(Br)cc3)[nH]c2c1` came in with an ERSE-FLuc reporter activation of 36.7 ± 10.

`CC(=O)Oc1ccc(C(=O)OCc2ccc(Cl)cc2)cc1OC(C)=O` showed an ERSE-FLuc reporter activation of 35.9 ± 4.4.

In turn, `Cc1ccc2c(N)c(C(=O)c3ccc4c(c3)OCO4)sc2n1` registered an ERSE-FLuc reporter activation of 35.9 ± 4.3.

Compound `N#C/C(=C/c1ccc(O)c(O)c1)c1nc2ccccc2s1` displayed an ERSE-FLuc reporter activation of 51.2 ± 8.1.

In turn, `CC(C)CC(c1nnnn1C1CCCC1)N1CCN(C(=O)c2ccco2)CC1` (stereo not given) displayed an ERSE-FLuc reporter activation of 29.5 ± 1.

Turning to `Oc1ccc(/C=N/Nc2cccc(Cl)n2)c(O)c1`, the ERSE-FLuc reporter activation was determined as 31 ± 7.1.

With `NC(=O)c1c(NC(=O)c2cccc3ccccc23)sc2c1CCC2`, the ERSE-FLuc reporter activation is 32 ± 1.6.

Compound `O=C(NC(c1ccccc1)c1ccccc1)c1csc(-c2cnccn2)n1` came in with an ERSE-FLuc reporter activation of 30.5 ± 7.8.

Turning to `C/C(=N\NC(=O)c1n[nH]c2c1CCCC2)c1ccc(Br)cc1`, the ERSE-FLuc reporter activation turned out to be 27.2 ± 1.9.

`CC(C)c1ccc(/C=N\NC(=O)c2ccccc2)cc1`: the ERSE-FLuc reporter activation amounted to 27.4 ± 3.1.

Turning to `Cc1cc(C)c2nc3sc(C(=O)N4CCCCC4)c(N)c3cc2c1`, the ERSE-FLuc reporter activation was 32.5 ± 8.

For `OCCNc1nc(Nc2ccc(Br)cc2)nc2ccccc12`, the ERSE-FLuc reporter activation was 54.2 ± 16.

With `Nc1nc(Nc2ccc(Cl)cc2)nc2ccccc12`, the ERSE-FLuc reporter activation turned out to be 30.7 ± 5.2.

The compound `CC(=O)N1CCc2c([nH]c3ccccc23)C12CCN(CCCOc1ccccc1)CC2` yielded an ERSE-FLuc reporter activation of 44.2 ± 8.7.

As to `Fc1ccc(-c2nnc3ccc(N4CCN(c5ccccn5)CC4)nn23)cc1`, the ERSE-FLuc reporter activation worked out at 34.3 ± 3.5.

Compound `C=CCNC(=O)c1cc(-c2cccs2)on1` displayed an ERSE-FLuc reporter activation of 72.1 ± 6.

`O=C(COC(=O)c1cc(O)c(O)c(O)c1)Nc1ccc(Br)cc1F` registered an ERSE-FLuc reporter activation of 57.9 ± 11.

Turning to `Cc1cccc2c1[nH]c1nc(N/N=C\c3c[nH]c4ccccc34)nnc12`, the ERSE-FLuc reporter activation was 60.4 ± 14.

`O=C(Nc1ccc(Cl)cn1)c1ccc(Cl)cc1Cl` returned an ERSE-FLuc reporter activation of 27.1 ± 2.4.

On to `O=C(/C=C/c1ccco1)Nc1ccc(Br)cc1Cl`, for which the ERSE-FLuc reporter activation came to 25.5 ± 1.6.

With `N#Cc1c(NC(=O)c2ccc3ncsc3c2)sc2c1CCC2`, the ERSE-FLuc reporter activation came out at 32.1 ± 2.5.
